# Measured values: PubChem BioAssay AID1345083 (National Center for Advancing Translational Sciences (NCATS), 2018)
# Among all 94,000 compounds or so, about 6,200 (6.6%) were called active. Roughly 31% stayed inconclusive and do not appear here. Calls follow the shape of the dose curve; as a rule, active = well fitted inhibition curve with a large enough effect; inconclusive = small, poorly fitted or top-dose-only effect; inactive = flat fitted curve, though single readings scatter. The list comes from a sample in which actives are over-represented; it also holds similar structures and randomly drawn compounds. A call without a number means that no potency is given here.
# Assay: Cytotoxic Profiling in HEK 293 Cell Line of Diverse Libraries Using Quantitative High-Throughput Screening; also: nearly all actives have a fitted effect of over 60% in size
# Conditions: HEK 293 viability, ATP luminescence (CellTiter-Glo), 48-72 h; series mostly up to 115 µM
# Outline: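 HEK 293 cells at 250 cells/well were exposed to compounds by pintool transfer for 48 or 72 hr at 37 degree Celsius, 5% CO2. Viability was read as ATP-coupled luminescence with CellTiter-Glo after 10 min at room temperature.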
# Potency is read from the fitted curve at half-maximal effect.
row,Structure (SMILES),Potency
1,COc1cc(C)c(CN2CCN3C(=O)CNC(=O)C3C2)cc1C(C)C (stereo not drawn),inactive
2,O=C(Cn1nc2n(c1=O)CCCCC2)N1CCc2ccccc21,inactive
3,O=C(c1ccccc1F)N1CCC(c2nn(-c3ccc(Cl)cc3)c(=O)[nH]2)CC1,79.4 µM (active)
4,CC1(C(=O)N2CCN(Cc3ccccc3)CC2)CCOCC1,inactive
5,COc1ccc(C(=O)Nc2cccc(-c3nnc4n3CCCC4)c2)cc1,inactive
6,O=[N+]([O-])c1cccc(-c2noc([C@@H]3C[C@@H](O)CN3Cc3cccc(OC(F)(F)F)c3)n2)c1,inactive
7,Cc1ccc(-n2c(C3CCN(C(=O)c4ccoc4)CC3)n[nH]c2=O)cc1,inactive
8,CN1CCCCCCN(C(=O)Nc2ccccc2)CCC1=O,inactive
9,CCNC(=O)C1C(c2cccc(NC(=O)c3cccc(C)c3)c2)OC(=O)N1Cc1cccc(Cl)c1 (stereo not drawn),28.2 µM (active)
10,CC(c1ccon1)N(C)Cc1cnc(S(=O)(=O)C(C)C)n1Cc1ccccc1F (stereo not drawn),inactive
11,O=C(Nc1cccnc1)O[C@H]1COCCN(c2nc3ccccc3s2)C1,inactive
12,CNC(=O)c1cc(C)nc2onc(C3CCCN3C(=O)c3ccccc3OC)c12 (stereo not drawn),inactive
13,CCOCCOC1CCN(C(=O)Nc2cccc(F)c2)CC1,inactive
14,O=C(NCc1cnn(Cc2ccccc2)c1)c1ccc2oc(-c3cccc(F)c3)nc2c1,7.08 µM (active)
15,CNC(=O)C1CCCCN1Cc1ccc(-c2cccs2)cc1 (stereo not drawn),28.2 µM (active)
16,COc1ccc(CC(=O)N2CCc3nc(C4CC4)nc(-c4ccc(O)cc4)c3CC2)cc1,inactive
17,CN1CCC(C(=O)N2CC(F)(F)C[C@H]2c2nc(C3CC3)no2)CC1,inactive
18,CCOCc1nc(C2CCCN(C(=O)NC(C)C)C2)no1 (stereo not drawn),inactive
19,CS(=O)(=O)N1CCCN(C(=O)Cc2cccc(F)c2)CCNC(=O)CC1c1ccccc1 (stereo not drawn),inactive
20,O=C(CC1CCN(C(=O)c2ccccc2)C1)NC1CC1 (stereo not drawn),inactive
21,CN(C)C(=O)c1cc(-c2cccc(C(F)(F)F)c2)c2nncn2n1,inactive

row,Structure (SMILES),Potency
1,Cc1ccncc1C(=O)N1[C@@H]2CC[C@H]1CC(NC(=O)c1ccc(F)cc1)C2 (stereo partly drawn),inactive
2,CCOc1cc(=O)n2c(c1C(=O)NCc1cccc(Cl)c1)CCCC2,inactive
3,COCCCNc1cc(-c2ccsc2)nc2c(C)noc12,inactive
4,COCCn1c(C)nnc1-c1cc(-c2cccc(F)c2)ccn1,inactive
5,Cc1ccc(C(=O)N2CCCC(C(=O)NCc3ccccc3)CCNC(=O)CC2)s1 (stereo not drawn),inactive
6,COc1ccccc1N1CCN(C(=O)Cn2c(N3CCc4ccccc4C3)nc(C)cc2=O)CC1,35.5 µM (active)
7,CCC(CC)C(=O)N[C@H]1C[C@@H](Cc2cc(COc3ccccc3)on2)C1(C)C,31.6 µM (active)
8,NC(=O)[C@H](Cc1cccs1)NC(=O)[C@@H]1C[C@@H](NC(=O)c2cnccn2)CCN1C(=O)COCC(=O)O,inactive
9,CCn1cnnc1CC1CCN(C(=O)C2CCN(Cc3nc(-c4cccc(C)c4)oc3C)CC2)CC1,inactive
10,COc1cc(SC)ccc1C(=O)N[C@@H]1C=C(C(=O)N[C@H](Cc2ccccc2)C(N)=O)C[C@@H](O)[C@@H]1O,inactive
11,CC(C)CCN1CCc2c(n(Cc3cccnc3)n(-c3ccccc3)c2=O)C1,inactive
12,Cc1ccc(-c2cn3cc(C(=O)NCc4cccnc4)nc3s2)cc1,44.7 µM (active)
13,Cc1ccc(-c2cccc(CN3CCCC(NC(=O)c4ccc(Cl)cc4)C3)c2)cc1Cl (stereo not drawn),inactive
14,COc1ccc(OC)c(S(=O)(=O)N2CCC(CC(=O)NCc3ccccc3)C2)c1 (stereo not drawn),inactive
15,O=C(c1ccc2nccn2c1)N1CCOCC1,inactive
16,O=c1[nH]c(N2CCOCC2)nc2c1CCN(Cc1cccc(F)c1)CC2,inactive
17,O=C1CC2(CCN(C(=O)C3CCN(C(=O)Cc4ccccn4)CC3)CC2)Oc2ccccc2N1,inactive
18,CN1CCCCCCN(S(=O)(=O)N(C)C)CCC1=O,inactive
19,C#CCNC(=O)C1CCc2nnc(-c3ccccc3OC)n21 (stereo not drawn),inactive
20,CCCCc1ccc(NC(=O)Cn2ccn3nc(-c4ccc(F)cc4)c(CO)c3c2=O)cc1,inactive
21,CCCN1CCN(C(=O)C2CCCN(c3cnn(Cc4ccccc4)c(=O)c3)C2)CC1 (stereo not drawn),inactive

row,Structure (SMILES),Potency
1,CN1CC(=O)N(c2cccc(F)c2)Cc2c(NC3CCNCC3)ncnc21,inactive
2,CCOc1ncccc1CNC(=O)c1cc(S(N)(=O)=O)ccc1F,79.4 µM (active)
3,Cc1nn(-c2ccccc2)c2c1C(C(C)C)N(C1CN(C(=O)c3ccc(Cl)nc3)C1)C2=O (stereo not drawn),inactive
4,COc1ccc(OC)c(NC(=O)c2cc3n(n2)CC(c2ccc(Cl)cc2)OC3)c1 (stereo not drawn),inactive
5,CC(C)CN1CC2(CCN(C(=O)c3conc3-c3ccccc3)CC2)CC1=O,inactive
6,CCOc1ccc(-c2cc3c(=O)n(CCNC(=O)c4ccc(OC)cc4C)ccn3n2)cc1,inactive
7,COc1cc2c(cc1OC)C(CNC(=O)c1ccc(Cl)cc1)N(C(=O)Nc1ccccc1)CC2 (stereo not drawn),inactive
8,CN1C[C@@H](NC(=O)c2ccc(C(C)(C)C)cc2)C[C@H]1c1nc(-c2ccc3ccccc3c2)no1,22.4 µM (active)
9,COCc1cc(C[C@@H]2CC[C@H](O)[C@@H](CN(C)C)O2)no1,inactive
10,COc1ccc(-n2nc(C)c([C@@H]3C=C[C@@H](NC(=O)Nc4ccccc4)C3)c2C)cc1,50.1 µM (active)
11,CN1CCCN(C(=O)c2cc(F)ccc2F)c2ccccc21,inactive
12,O=C(Cn1nc2c(cc1=O)CCCC2)Nc1nc(-c2ccc3c(c2)OCO3)cs1,inactive
13,COc1ccc(C(=O)Nc2cc(-c3ccccn3)nn2-c2ccccc2)cc1,inactive
14,CCc1nc2c(=O)n(CC(=O)NCc3cc(C)ccc3C)nc(C)c2s1,inactive
15,COc1ccccc1C(=O)N1CCC2(CC1)CC(=O)c1ccccc1O2,112 µM (active)
16,CCN(C(=O)CCC(=O)N1CCc2c(c(-c3nncn3CC)nn2C)C1)c1ccccc1,inactive
17,Oc1ccccc1CN1CCOC[C@H]1c1ncc(-c2ccc(C(F)(F)F)cc2)[nH]1,70.8 µM (active)
18,Cc1cnc(CCNC(=O)c2cn(C)cn2)n1C1CC1,inactive
19,CC(=O)N1CCC(C2CCN(C(=O)CCCc3nc4ccccc4[nH]3)C2)CC1 (stereo not drawn),inactive
20,COCCNC(=O)CC[C@]12CC[C@](C)(O)C[C@H]1C(C)(C)C[C@@H]2NC(=O)c1ccco1,inactive
21,COc1ccc(CC(=O)NC2CCN(c3ccc4nnc(C)n4n3)CC2)cc1,inactive
